Reference: PubChem BioAssay (NCI)
The panel holds about 79,000 compounds, 15% with a hit somewhere; the sample as a whole holds those more often. Values without a mark were called inactive. Active and inactive are the calls of the source. No stated cut-off is given here; in the data, active means growth inhibition above about 70%; inactive means the rest.

Legend:
[1] = NCI Yeast Anticancer Drug Screen. Data for the rad50 strain (AID 155);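 further: 0% = growth of vehicle-only cultures of the same strain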; conditions: S. cerevisiae rad50 strain growth inhibition; at 50.0 µM; active compounds read high
How it was run: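 Growth of the mutant yeast was measured after compound exposure and referenced to vehicle-treated cultures.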

[2] = NCI Yeast Anticancer Drug Screen. Data for the mec2-1 strain (AID 157); conditions: S. cerevisiae mec2-1 strain, at 50.0 µM, active compounds read high
How it was run: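 Using mec2-1 yeast: add compound, measure growth, express inhibition versus vehicle-treated cultures.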

[3] = NCI Yeast Anticancer Drug Screen. Data for the sgs1 mgt1 strain (AID 161);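 further: 0% = growth of cultures given vehicle only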; conditions: S. cerevisiae sgs1 mgt1 strain, at 50.0 µM, active compounds read high
How it was run: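 This yeast growth screen uses a strain with defined DNA-repair lesions; compound-treated growth is compared with vehicle-treated growth.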

[4] = NCI Yeast Anticancer Drug Screen. Data for the cln2 rad14 strain (AID 165);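 further: 0% = growth equal to vehicle treated cultures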; conditions: S. cerevisiae cln2 rad14 strain, at 50.0 µM, active compounds read high
How it was run: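 Yeast strain cln2 rad14, bearing defects in cell cycle control and DNA repair, serves as the test system; values reflect growth inhibition compared with vehicle.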

[5] = NCI Yeast Anticancer Drug Screen. Data for the bub3 strain (AID 167); conditions: S. cerevisiae bub3 mutant strain, at 50.0 µM, active compounds read high
How it was run: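 Whole-cell yeast assay. The mutant strain was incubated with compounds, and growth inhibition was determined by comparison with vehicle-treated cells.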

[6] = NCI Yeast Anticancer Drug Screen. Data for the mlh1 rad18 strain (AID 175); conditions: S. cerevisiae mlh1 rad18 strain growth inhibition; at 50.0 µM; active compounds read high
How it was run: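 Steps: expose repair-defective yeast to compound; measure growth; express inhibition against vehicle-treated controls.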

Structure (SMILES) | growth inhibition [1] | growth inhibition [2] | growth inhibition [3] | growth inhibition [4] | growth inhibition [5] | growth inhibition [6]
Clc1ccc(-n2ncc3c2-c2ccccc2CCC3)cc1 | 31.4% | -6.5% | 3.5% | 4.85% | 48.2% | 34.3%
O=c1c(Cc2ccccc2)c(O)cc2n1CCC2 | -14.5% | -14.4% | -10.7% | 8.75% | -5.25% | -10.9%
BrC1c2ccccc2-c2nc3ccccc3nc21 (configuration not stated) | 11.2% | 4.6% | 1.6% | 56.2% | 17.1% | 29.9%
C=C1C2CC(OC(C)=O)C3(C)C(c4ccoc4)OC(=O)[C@@H](O)[C@]13OC1C[C@H](OC(C)=O)C(C)(C)[C@H](C(O)C(=O)OC)[C@]12C (some centres not stated) | -11.8% | -34.4% | 2.4% | 3.45% | -8.1% | 0.25%
CCOC(=O)Nc1ccc(F)c(C(F)(F)F)c1 | -8.05% | 4.45% | 8.6% | -52.3% | 11.6% | -4.25%
COCCOC(=O)c1ccccc1C | 8.7% | 2.35% | 0.3% | -27.6% | 11.8% | 0.55%
Cc1ncc([N+](=O)[O-])n1CC[N+](C)([O-])CCCCn1ccnc1[N+](=O)[O-] (configuration not stated) | 16.9% | -20.6% | 20.6% | -41.5% | -3.95% | -9%
CCOC(=O)NCCNC(=O)OCC | 8.8% | 0.3% | 1.45% | 6.65% | -11.7% | 3.6%
CC1c2ccccc2-c2ccccc21 | 10.2% | -4.9% | 7.25% | -3.15% | -1% | 20.4%
Clc1ccc2sc(-n3ccc4ccccc43)nc2c1 | -35.9% | -12.3% | -24.7% | 7.65% | -15.4% | -30.7%
CCCCCc1c(C)nc(N)[nH]c1=O | -3.95% | 0.7% | 1.2% | -40% | -15.4% | -5.45%
CC(c1ccc2ccc3cccc4ccc1c2c34)C(C(=O)O)C(=O)O (configuration not stated) | -0.85% | -15.8% | 8.6% | -7.15% | 0.75% | 5.7%
CCCCCCO/N=C\c1c2c(O)c3c(O)c(C)c4c(c3c1O)C(=O)C(C)(O/C=C\C(OC)C(C)C(OC(C)=O)C(C)C(O)C(C)C(O)C(C)/C=C\C=C(\C)C(=O)N2)O4 (configuration not stated) | 25.2% | 63.4% | 36.6% | 54% | 26.2% | 53.9%
Nc1nc(-c2ccco2)cc(-c2ccc(CO)o2)n1 | -21.8% | 3.5% | -10.2% | 8.25% | 16% | 3.9%
CC(=O)/C(=C/n1c(=S)sc2ccccc21)C(=O)Nc1ccccc1C | -3.75% | 0.9% | 54.4% | 15.9% | 9.2% | 41.6%
CC(=O)Oc1ccc(C2OC(=O)c3ccccc3N2C(C)=O)cc1 (configuration not stated) | 4.05% | 27.6% | 12.7% | -6.3% | 34.6% | 26.9%
c1ccc(-c2ccc3c4ccccc4ccn23)cc1 | 9.2% | -4.1% | 8.9% | 17.7% | 12.7% | 23.9%
O=S(=O)(Oc1ccc(OS(=O)(=O)c2ccccc2)cc1)c1ccccc1 | -8.8% | 1% | -0.3% | 0.05% | 12.5% | 14.6%
O=C1/C(=C/c2ccc(Cl)cc2)Oc2ccccc21 | -31.4% | -7.05% | -18.9% | 1.4% | -8.1% | -19.6%

Structure (SMILES) | growth inhibition [1] | growth inhibition [2] | growth inhibition [3] | growth inhibition [4] | growth inhibition [5] | growth inhibition [6]
CCCCCC#CC(=O)OC | -14.8% | 1.45% | -17.4% | 9.95% | -2.2% | 2.75%
CC(=O)NC1C(OCc2ccccc2)OC(COC(=O)CCCCCCCCCCNc2ccc([N+](=O)[O-])c3[nH]c4ccccc4c(=O)c23)C(O)C1OC(C)C(=O)NC(C)C(=O)NC(CCC(N)=O)C(=O)OCc1ccccc1 (configuration not stated) | 30.7% | 9.8% | -3.3% | 14.4% | 6.15% | 12.9%
CCCNC(=O)/C=C/C(=O)NCCC | 8.55% | -0.8% | -1.55% | -43.2% | -6% | 4.1%
CCc1cc2c(cc1C(=O)/C=C\c1ccco1)C(C)(C)CCC2(C)C | 97.2% (active) | 98.2% (active) | 97.5% (active) | 96.8% (active) | 97.7% (active) | 97.8% (active)
CCOC(=O)CCNc1nc(N)nc(C)c1NC=O | -11.9% | 5.55% | -16.5% | 9.7% | 5.9% | 16.9%
Cc1c(C#N)c2n(c1C)CCN2 | -14.3% | -14.1% | -9.2% | -36% | -5.65% | -4.45%
NCCS/C=C\C(=O)OCc1ccc(Br)cc1 | 31.6% | 4.4% | 9.65% | 6.45% | 19.1% | 54.1%
O=C(O)CSC(=S)c1ccccc1 | 16.4% | 19.8% | 4% | -5.7% | -15.8% | -12.9%
c1ccc(-c2ccc[n+](C[n+]3cccc(-c4ccccn4)c3)c2)nc1 | 10.2% | -10.5% | -22.9% | -8.5% | -3.8% | 33.1%
O=C(C[n+]1cc(Br)cc(Br)c1)c1ccc(Br)cc1 | -16.9% | -0.15% | -0.05% | -0.9% | -4.95% | 37.9%
COCC(=O)C(C(C)=O)C(c1ccc(N(C)C)cc1)C(C(C)=O)C(=O)COC (configuration not stated) | -12.2% | -10.6% | -12.7% | -69.7% | 2.8% | -9.35%
Cn1c(=O)c2[nH]c(SC3CCCCC3)nc2n(C)c1=O | 19.2% | 11.4% | 18.6% | 11.3% | 35.8% | 8.9%
Nc1cc2c(cc1Br)-c1cc(Cl)c(Cl)cc1C2=O | -5.75% | -13.8% | -7.15% | -23.1% | -2.1% | -11.5%
[O-][n+]1c(CN2CCCCC2)nc2cccc3c2c1-c1ccccc1-3 | 33.4% | 12.3% | -3.5% | -8.55% | 20.6% | 13.1%
CCN(CC)CCSc1nnc(-c2cc(OC)c(OC)c(OC)c2)o1 | 32.5% | 1.1% | -21.1% | 14.8% | 4.2% | -9.85%
Cc1c([N+](=O)[O-])cc(C(=O)O)cc1[N+](=O)[O-] | 35.6% | -0.15% | 16.4% | -7.4% | 2.55% | 27.9%
CCC(CC)NNC(CC)CC | -1.8% | -0.6% | -8.05% | 5.35% | -16.3% | -8.25%
CCCCCCCCCCCCCCCCS(=O)(=O)c1ccc(S(=O)(=O)CS(C)(=O)=O)cc1[N+](=O)[O-] | -5.55% | -16.2% | 9.85% | 0.85% | 21.1% | 15.3%
